Compound activity: PubChem, National Center for Advancing Translational Sciences (NCATS)
G9a inh: qHTS Assay for Inhibitors of Histone Lysine Methyltransferase G9a. Histone-lysine N-methyltransferase EHMT2 (Homo sapiens), Q96KQ7. G9a H3K9 monomethylation, AlphaScreen, 2 h. Potency, µM (titrated, usually from 102 µM), for the others: at the highest dose activity, negative = inhibition, actives largely listed as inhibitors. hit rate 8.8% among 350,000. AID 504332, 2011; note: % is set by controls: 0 for no effect and ±100 for the full control effect; nearly all actives have a fitted effect of over 75% in size
Target sequence (Q96KQ7 913-1193 limits assumed): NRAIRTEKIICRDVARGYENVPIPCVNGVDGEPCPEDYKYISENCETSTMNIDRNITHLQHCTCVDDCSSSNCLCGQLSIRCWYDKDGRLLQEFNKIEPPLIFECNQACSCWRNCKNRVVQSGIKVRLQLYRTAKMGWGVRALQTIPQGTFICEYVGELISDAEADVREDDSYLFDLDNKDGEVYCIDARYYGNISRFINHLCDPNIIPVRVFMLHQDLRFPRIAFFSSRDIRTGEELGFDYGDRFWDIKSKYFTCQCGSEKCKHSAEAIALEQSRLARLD
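AlphaScreen detection with an anti-monomethyl H3K9 antibody quantified product after a 2 h room-temperature reaction containing 500 nM biotinylated H3K9 peptide, 20 µM SAM and 20 nM enzyme, which had been preincubated 15 min with compound.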
PLK1 PBD inh: qHTS for Inhibitors of PLK1-PDB (polo-like kinase 1 - polo-box domain): Primary Screen; Serine/threonine-protein kinase PLK1 (Homo sapiens), P53350; Plk1 PBD binding of FITC phosphopeptide, fluorescence polarization; Potency, µM, without a hit: max response, negative = inhibition, most hits filed as inhibitors; hit rate 2.8% among 360,000; AID 720504, 2013; note: series mostly up to about 57 µM; % is set by controls: 0 for no effect and ±100 for the full control effect; nearly all actives have a fitted effect of over 65% in size
VDR inhibitor: Inhibitors of the vitamin D receptor (VDR): qHTS. VDR-SRC2-3 peptide fluorescence polarization, 2 h. Potency, µM, for inactives: max response, negative = inhibition, hits mostly inhibitors. hit rate 0.93% among 400,000; note: % is set by controls: 0 for no effect and ±100 for the full control effect
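FP read-out; VDR + SRC2-3 coactivator peptide; 23 nl compound by pintool; 2 h RT incubation; reagents held at 4 deg C, protected from light.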
JMJD2A Tudor inh: qHTS Assay for Inhibitors of JMJD2A-Tudor Domain; hit rate 4.4% among 390,000; Potency, µM (series often up to 114 µM), for inactives: at the highest dose activity change, negative = inhibition, usual class: inhibitors; AlphaScreen JMJD2A-Tudor / H3K4me3 peptide binding; Lysine-specific demethylase 4A (Homo sapiens), O75164; note: % is set by controls: 0 for no effect and ±100 for the full control effect; nearly all actives have a fitted effect of over 50% in size
HP1b chromo inh: HTS for Inhibitors of HP1-beta Chromodomain Interactions with Methylated Histone Tails | Potency, µM (series often up to 114 µM), for inactives: top-dose activity change, negative = inhibition, usual class: inhibitors | AlphaScreen HP1-beta / biotin-H3K9me3 peptide binding | AID 540317, 2011 | Chromobox protein homolog 1 (Homo sapiens), P83916 | hit rate 0.56% among 390,000; note: nearly all actives have a fitted effect of over 70% in size
Target sequence (P83916 whole entry, looked up): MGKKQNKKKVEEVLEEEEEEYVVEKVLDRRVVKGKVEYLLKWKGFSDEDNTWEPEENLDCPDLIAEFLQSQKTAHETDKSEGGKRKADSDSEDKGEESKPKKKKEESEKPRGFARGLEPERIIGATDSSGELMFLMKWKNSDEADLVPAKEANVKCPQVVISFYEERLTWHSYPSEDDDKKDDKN
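HP1-beta protein (50 nM final) preincubated 30 min at room temperature with biotinylated H3(1-18)K9me3 peptide (50 nM) in PBS pH 7.4, 0.01% Tween-20, then compound added for 30 min. AlphaScreen streptavidin donor/nickel chelate acceptor beads (10 ug/mL final), 30 min dark, luminescence read.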
BAZ2B block: qHTS Assay for Inhibitors of BAZ2B; AlphaScreen BAZ2B-H3K14Ac peptide displacement; Potency, µM (titrated, usually from 114 µM), for inactives: at the highest dose activity change, negative = inhibition, most hits filed as inhibitors; hit rate 4.4% among 360,000; AID 504333, 2011; Bromodomain adjacent to zinc finger domain protein 2B (Homo sapiens), Q9UIF8; note: % is set by controls: 0 for no effect and ±100 for the full control effect; nearly all actives have a fitted effect of over 60% in size
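Inhibition is scored as reduced AlphaScreen emission. The BAZ2B/b-H3(5-23)K14Ac complex (50 nM each) in PBS pH 7.4, 0.01% Tween-20 meets compound (up to 110 uM) for 30 min at RT before bead addition.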
* = called active by the depositor; ? = inconclusive; / = not tested or not shown; [ ] = another dose, or the depositor's remark. Most compounds without a hit are left out; they make up all but 11% or so of the library. Calls come from the whole dose curve; as a rule, active = well fitted curve in the direction sought with a large enough effect; inconclusive = small, poorly fitted or top-dose-only effect, or another doubt; inactive = no such curve, though single readings can be large; an effect the other way counts as inactive or inconclusive. Potency is the fitted concentration of half-maximal effect.

SMILES	G9a inh	PLK1 PBD inh	VDR inhibitor	JMJD2A Tudor inh	HP1b chromo inh	BAZ2B block
Cc1nc2ccccc2n1CC(=O)N/N=C\c1ccccn1	?	-11%	-13%	?	33%	50µM*
CCOc1cccc(NC(=O)Cc2cccs2)c1	-3%	-3%	18%	-5%	51%	10%
CCN(C(=O)c1ccc2c(=O)n3c(nc2c1)CCCCC3)c1ccccc1C	-6%	-12%	-13%	-24%	19%	-8%
O=S(=O)(c1cccc(-c2n[nH]c(=S)o2)c1)N1CCOCC1	14µM*	27µM*	-14%	?	-22%	-13%
Cc1ccc(CSCCNC(=O)c2ccc(NS(C)(=O)=O)cc2)cc1	/	-3%	15%	3%	17%	-6%
Cc1ccccc1/C=C/C1=NCCN1	30µM*	-8%	3%	20µM*	?	?
Cc1ccc(Cl)cc1-n1c(CCC(=O)O)ccc1-c1cccs1	11µM*	/	-28%	?	0%	?
COCCCNCCCCOc1ccc(C)cc1[N+](=O)[O-]	11µM*	-1%	-4%	5.6µM*	?	?
O=C1N/C(=C/c2cccn2-c2ccccc2)C(=O)N1Cc1ccccc1F	?	-12%	-15%	-16%	14%	-4%
COc1ccc(Cl)cc1NC(=O)C1CCN(c2ncnc3c2nc2n3CCCCC2)CC1	-30%[59 µM]	/	12%	-16%	26%	-17%
Cc1ccc(-n2nc3c(=O)n(CCCC(=O)NCc4ccc(C)o4)nc(C)c3c2C)cc1	21%[59 µM]	-14%	-1%	-16%	49%	?
CC1(C)Cc2c(sc3nc(SCC(=O)O)nc(N)c23)CO1	21%	-11%	-28%	-13%	33%	-3%
CC(C)C[C@H]1CNC(=S)N1CC1CCCN1C[C@H](CC(C)C)N1C[C@H](Cc2ccc(O)cc2)N(CC2CCCCCC2)C1=S (stereo partly drawn)	/	-3%	-3%	?	13%	/
CC(C)NC(=O)Nc1cccc2c1O[C@H](CN(C)S(=O)(=O)c1ccccc1)[C@@H](C)CN([C@H](C)CO)C2=O	/	-5%	8%	-6%	82%	/
COc1ccc(NC(=O)CCS(=O)(=O)c2ccc3c(c2)oc(=O)n3C)cc1	8%	?	-4%	-30%	14%	50µM*
CC1=C(CCC(=O)O)c2cc3nc(cc4[nH]c(cc5[nH]c(cc1n2)c(C)c5C(C)O)c(C)c4C(C)O)C(C)=C3CCC(=O)O (stereo not drawn)	/	/	18µM*	/	/	/
Cc1ccnc2c1ccc1c(C)ccnc12	?	-2%	-16%	7.1µM*	48%	4.5µM*
Cc1c(Cl)sn(-c2ccc(Cl)cc2)c1=O	0.71µM*	2.7µM*	45µM*	3.2µM*	?	40µM*
Cc1ccc(S(=O)(=O)N2CCN(C(=O)C3CCN(C(=O)c4ccc(F)cc4)CC3)CC2)c(C)c1	?	-16%	38%	18µM*	10%	11%
COCCNC(=O)/C(C#N)=C/c1ccc(O)cc1	/	-4%	-21%	-6%	31%	5%
N#Cc1c(-c2ccccc2)nc2n1CCS2	7%	-22%	12%	-24%	19%	-8%
Cc1ccc(C(C)C)c(OCC(=O)Nc2sc3c(c2C#N)CC(C)(C)NC3(C)C)c1	14%	6%	15%	2%	44%	5%
COc1cccc(C(=O)NN/C(C)=C/C(=O)C(F)(F)C(F)(F)C(F)(F)F)c1	31%[59 µM]	27µM*	?	?	-12%	12%
COc1cccc(OCc2nn3c(=O)c(-c4ccccc4)nnc3s2)c1	4%	-6%	-6%	-8%	17%	-18%
COC(=O)c1c(NC(=O)/C=C/C(=O)O)sc(C)c1-c1ccc(C)c(C)c1	-15%[59 µM]	?	89µM*	-29%	-11%	-25%
